MsrA act: bovine MsrA enzyme activators, primary screen, biochemical, absorbance, HTS. purified bovine MsrA, absorbance read-out. activation, % at 10.6 µM. 0.3% of 360,000 active. Methionine sulfoxide reductase A (Bos taurus); in the data active = activation above about 7.5%
MsrA inhibitor: bovine MsrA enzyme inhibitors, primary screen, biochemical, absorbance, HTS | purified bovine MsrA, absorbance read-out | Methionine sulfoxide reductase A (Bos taurus) | 0.75% of 360,000 active | inhibition, % at 15.5 µM; in the data active = inhibition above about 4.5%
NadD inh: inhibitors of S. aureus NadD, primary screen, biochemical, colorimetric, uHTS; purified NadD enzyme, colorimetric absorbance read-out; inhibition, % at 20 µM; 0.78% of 360,000 active; Nicotinate-nucleotide adenylyltransferase NadD (Staphylococcus aureus N315); in the data active = inhibition above about 26%
rCAG binder: binders of r(CAG) RNA repeats, primary screen, biochemical, fluorescence. r(CAG) RNA repeat, TO-PRO-1 dye displacement fluorescence. inhibition, % at 3 µM. 1.3% of 370,000 active. AID 651821, 2012;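 active = inhibition above the plate cutoff, the mean of all test compounds on that plate plus 3 SD, cut at about 35% in these data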;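 note: higher means more dye released from RNA so lower well fluorescence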
rCAG bind conf: small molecules binding CAG repeat RNA – biochemical, fluorescence, confirmation | 70% of 4,300 active | r(CAG) RNA repeat, TO-PRO-1 dye displacement fluorescence | inhibition, % at 3 µM | AID 652065, 2013 | shares compounds with rCAG binder;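 active = inhibition above a per-plate cutoff, the mean inhibition of sample wells plus 3 SD, cut at about 35% in these data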;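 note: loss of TO-PRO-1 fluorescence as compound displaces dye from 1x1 AA loop RNA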
dCAG dye counter: displacement of TO-PRO-1 from CAG DNA duplex, counter-screen for rCAG RNA repeat binder project, biochemical, fluorescence, TO-PRO-1 dye, d(CAG) DNA oligo; AID 652068, 2013; inhibition, % at 3 µM; d(CAG) DNA oligo TO-PRO-1 dye displacement; shares compounds with rCAG binder; 94% of 4,300 active;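 active = inhibition above its plate's cutoff, the mean test-well inhibition plus 3 SD, cut at about 4.8% in these data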;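 note: hits displace the dye from DNA and so lower well fluorescence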
Of the large screens only hits and unclear results are named; the others gave an inactive call (follow-up assays come after a bar, where shown). Compounds with a hit are over-represented: about 2.7% of the library has one in this group of screens.

CC1(C(=O)NS(=O)(=O)c2ccc(Cl)s2)CCN1C(=O)C1(c2ccc(Cl)cc2)CCC1 (stereo unspecified)	rCAG binder 62 | rCAG bind conf 59 | dCAG dye counter 21
COCC1CN(CCc2ccc(F)cc2)S(=O)(=O)c2c(OCCN3C(=O)[C@@H]4[C@H](C3=O)[C@@H]3C=C[C@H]4C3)cccc2O1 (stereo partly specified)	none (no result: MsrA act, NadD inh)
O=C1c2ccccc2C(=O)N1c1ncc(Cc2ccc(Cl)cc2)s1	rCAG binder 42.2 | rCAG bind conf inactive | dCAG dye counter inactive
COCCn1c(=NC(=O)c2cc(Cl)sc2Cl)sc2cc(S(N)(=O)=O)ccc21	none
CCn1nc(C)cc1-c1nnc(Sc2ncc([N+](=O)[O-])s2)n1C	none
COc1cccc(/C=N/NC(=O)c2ccc3nc[nH]c3c2)c1O	none
COc1ccc(Cc2nnc(NS(=O)(=O)c3ccc(NC(C)=O)cc3)s2)cc1	none
O=S(=O)(Nc1nc2ccccc2nc1Nc1ccc2c(c1)OCCO2)c1cccs1	rCAG binder 90.9 | rCAG bind conf 82.7 | dCAG dye counter 51.1
Cc1cc(=O)n2nc(N3CCCC(C(=O)NCc4cccc(Br)c4)C3)sc2n1 (stereo unspecified)	none
Cc1cccnc1NC(=O)Cn1nc(-c2ccccc2)oc1=S	none
C[C@@H]1[C@H]2CCCC[C@H]2CN(C(=O)OC(C)(C)C)[C@@H]1c1cn(Cc2ccccc2)c2ccc(F)cc12	none
O=C1/C(=C\c2ccco2)NC(=S)N1c1ccccc1	rCAG binder 39.9 | rCAG bind conf 37.7 | dCAG dye counter 16.9
Fc1ccc(-c2nc3ccc(Br)cn3c2Cc2cccc(F)c2)cc1	rCAG binder 48.1 | rCAG bind conf inactive | dCAG dye counter 9.0
CCN(CC)c1ccc(/C=N/NC(=S)NC)c(O)c1	none
COc1ccc(/C=c2\sc3nc(-c4ccccc4)c(-c4ccccc4)n3c2=O)cc1OC	none
C=CCn1c(SCC(=O)NC2CCCC2)nc2scc(-c3ccco3)c2c1=O	none
CC1=CC2(C(Cc3ccccc3)N(CC3CC3)C(=NC(=O)c3ccccc3)N2C(=O)OCc2ccccc2)n2c(=O)n(-c3ccccc3)c(=O)n2C1 (stereo unspecified)	none (no result: MsrA act, MsrA inhibitor, NadD inh)
Cc1ccc2nc(-c3ccc(NC(=O)CSc4nnc(-c5cccc(Cl)c5)n4Cc4ccco4)cc3)sc2c1	rCAG binder 44.8 (no result: MsrA act, MsrA inhibitor, NadD inh) | rCAG bind conf inactive | dCAG dye counter 8.7
O=C(Cn1cc2c(n1)CCCCC2)NCc1ccccc1	rCAG binder 40.5 | rCAG bind conf inactive | dCAG dye counter inactive
Cc1ccc(C(=O)Nc2nnc(CC(=O)N/N=C/c3ccncc3)s2)cc1	none
CN1CCc2c(sc3nc(SCC(N)=O)n(-c4ccc(Cl)cc4)c(=O)c23)C1	none
COc1ccc(C2c3[nH]c4ccccc4c3C[C@H]3C(=O)N(c4ccccc4C(=O)N4CCC[C@H]4C(=O)O)C(=O)N23)cc1 (stereo partly specified)	rCAG binder 37.2 | rCAG bind conf 51.1 | dCAG dye counter 16.4
CSc1ccccc1NC(=S)Nc1ccc(S(N)(=O)=O)cc1	none
O=C(O)c1[nH]c2ccc(Br)cc2c1CCN1C(=O)c2cccc([N+](=O)[O-])c2C1=O	rCAG binder 64.4 | rCAG bind conf 42.2 | dCAG dye counter 12.6
COc1cc(/C=C(\C#N)C(=O)Nc2ccccc2C(=O)O)cc(Cl)c1OC	rCAG binder 47.1 | rCAG bind conf 76.6 | dCAG dye counter 40.9
O=C1CSc2ccc(C(=O)Nc3cccc(S(=O)(=O)Nc4ccc(Br)cc4)c3)cc2N1	rCAG binder 39 | rCAG bind conf 45 | dCAG dye counter 15
Cc1ccc(NC(=O)Nc2nc(-c3ccc(C)s3)cs2)cc1	rCAG binder 52.4 | rCAG bind conf inactive | dCAG dye counter 21.5
CCCCC(NC(=O)Cc1c(C)c2cc3c(C)c(C)oc3c(C)c2oc1=O)C(=O)O (stereo unspecified)	rCAG binder 38.2 | rCAG bind conf 41.0 | dCAG dye counter 9.7
CCc1ccc(/C=C2\SC(=S)N(CCCC(=O)Nc3ccccn3)C2=O)cc1	none
C=CCOc1ccc(C(c2c(C(=O)O)[nH]c3ccccc23)c2c(C(=O)O)[nH]c3ccccc23)cc1	rCAG binder 92.2 | rCAG bind conf 82.2 | dCAG dye counter 51.0
COc1cc(NS(=O)(=O)c2ccc(NC(=O)COc3ccc(C)cc3)cc2)nc(OC)n1	rCAG binder 38.3 | rCAG bind conf inactive | dCAG dye counter 10.5
O=C(Cc1csc(NC(=O)Nc2cccc(Cl)c2)n1)NC1CCCC1	rCAG binder 44 | rCAG bind conf inactive | dCAG dye counter 14
Cc1c(CCC(=O)O)c(=O)oc2cc(OCc3cccc(Cl)c3)ccc12	rCAG binder 38.4 | rCAG bind conf 35.7 | dCAG dye counter 9.1
COc1cc(N(C)C)ccc1C=c1c2ccccc2n2c1cc(-c1ccccc1)[n+]2C	none
O=S(=O)(Nc1ccc(C(O)(C(F)(F)F)C(F)(F)F)cc1)c1cccc2cccnc12	none
CCOc1cccc(-c2nn(-c3ccccc3)cc2/C=C(/C#N)C(=O)NCCCn2ccnc2)c1	none
Cc1ccc(-c2csc(NC(=O)c3cccc(C)c3)c2C(=O)O)cc1	rCAG binder 76.7 | rCAG bind conf 58.5 | dCAG dye counter 20.9
O=C(COC(=O)c1cccs1)Nc1nnc(-c2ccccc2)o1	none
Cc1cc(OCc2cc(C(=O)N(C)C3CCOC3)no2)cc(C)c1Cl (stereo unspecified)	none
O=C(O)CSc1nc2sc3c(c2c(=O)n1Cc1ccccc1)CCCCC3	rCAG binder 52.7 | rCAG bind conf 53.6 | dCAG dye counter 17.0
Cc1ccc(C)c(S(=O)(=O)N2CCN(C(=O)[C@H](Cc3ccccc3)NC(=O)c3ccco3)CC2)c1	none
O=C1CC(c2ccco2)CC(O)=C1C=Nc1cc(Cl)ccc1O (stereo unspecified)	rCAG binder 37.1 | rCAG bind conf inactive | dCAG dye counter 6.0
COC(=O)c1ccc(N2NC(=O)/C(=C/c3cc(OC)c(OC)c(OC)c3)C2=O)cc1	rCAG binder 65.5 | rCAG bind conf 61.1 | dCAG dye counter 20.1
CC(C)c1ccc(C(CC(=O)O)NC(=O)c2cccs2)cc1 (stereo unspecified)	none
Cc1cnc(C(=O)OCC(=O)Nc2oc(-c3ccccc3)c(-c3ccccc3)c2C#N)cn1	rCAG binder 46.1 | rCAG bind conf 51.3 | dCAG dye counter 14.1
CCOC(=O)c1sc(NC(=O)Nc2ccc(Cl)cc2)nc1C	rCAG binder 35.9 | rCAG bind conf 35.8 | dCAG dye counter 24.6
O=C(CSc1nnc(Cc2cccs2)n1-c1ccc(Cl)cc1)Nc1ccc(OCc2ccccc2)cc1	none (no result: MsrA act, MsrA inhibitor, NadD inh)

Bioassay records deposited in PubChem by several laboratories.
